Screening data as filed in PubChem BioAssay.
Only some compounds are listed: those with a hit (about 3.1% of all), similar ones and a draw of the others.
Peg3 promoter: inhibitors of Peg3 promoter; HeLa PEG-Prom luciferase reporter, luminescence, overnight; inhibition, % at 20 µM; 360,000 compounds, 1.7% hits; AID 588405;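 active = inhibition of at least 50% at 20 µM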
KKLEB tox: counter-screen for CF NF-kB inhibitors: cytotoxicity | KKLEB CF airway cells viability, ATPlite luminescence, overnight; hits give low values; cells stimulated with P. aeruginosa culture filtrate | AID 602141 | activity change (cytotoxicity), % at 5 µM | 360,000 compounds, 0.36% hits;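 active = corrected activity change at or below -50% at 5 µM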
ABHD5 PLIN5 PPI: inhibitors of human ABHD5-perilipin-5 interaction; Split G. princeps luciferase complementation, luminescence, 4 h; Q00G26+Q8WTS1; inhibition, % at 4 µM; 360,000 compounds, 0.78% hits;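 active = inhibition above the mean inhibition across every tested compound plus 3 SD, cut at about 22% in these data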;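 also: 0% = DMSO only wells and the 100% control is not disclosed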
Target sequence (Q00G26 whole entry, looked up): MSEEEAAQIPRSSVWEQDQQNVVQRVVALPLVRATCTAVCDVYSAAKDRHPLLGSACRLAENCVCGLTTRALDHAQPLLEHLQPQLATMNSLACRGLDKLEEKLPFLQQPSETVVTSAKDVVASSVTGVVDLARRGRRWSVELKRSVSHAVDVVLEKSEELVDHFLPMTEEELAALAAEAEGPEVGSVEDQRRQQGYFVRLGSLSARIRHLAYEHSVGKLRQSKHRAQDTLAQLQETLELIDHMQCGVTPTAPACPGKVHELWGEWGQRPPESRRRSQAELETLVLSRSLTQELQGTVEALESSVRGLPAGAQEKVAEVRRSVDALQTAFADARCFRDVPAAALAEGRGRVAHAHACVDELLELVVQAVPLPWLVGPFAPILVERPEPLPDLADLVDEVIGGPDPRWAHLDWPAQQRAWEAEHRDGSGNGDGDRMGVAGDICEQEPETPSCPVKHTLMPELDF
Target sequence (Q8WTS1 whole entry, looked up): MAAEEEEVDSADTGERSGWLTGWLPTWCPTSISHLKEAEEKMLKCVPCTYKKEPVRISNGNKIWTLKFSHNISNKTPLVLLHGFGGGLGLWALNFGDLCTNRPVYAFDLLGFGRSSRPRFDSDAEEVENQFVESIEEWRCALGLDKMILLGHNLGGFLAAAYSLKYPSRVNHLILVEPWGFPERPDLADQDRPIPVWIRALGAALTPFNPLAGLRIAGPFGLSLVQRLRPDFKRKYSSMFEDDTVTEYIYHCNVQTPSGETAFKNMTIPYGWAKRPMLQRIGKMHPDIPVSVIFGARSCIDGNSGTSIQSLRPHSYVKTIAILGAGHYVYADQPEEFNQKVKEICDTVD
TRPM1 prom inh: reduces MITF-dependent TRPM1 promoter luciferase signal | SK-MEL-5 TRPM1 promoter luciferase, 24 h | inhibition, % at 12.5 µM | 330,000 compounds, 0.83% hits;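 active = mean inhibition across replicates of 60% or more, whatever share of single replicates reaches that level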
CF NFkB inh: blocks PAF-induced NF-kB reporter in cystic fibrosis cells; KKLEB NF-kB-GFP reporter, GFP fluorescence overnight; inhibition, % at 5 µM; 360,000 compounds, 0.86% hits;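 active = at least 50% inhibition at 5 µM, scaled per plate between neutral and stimulator controls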;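 also: PAF is a Pseudomonas aeruginosa culture filtrate used as stimulus; plate controls were PAF-stimulated DMSO wells for no effect and unstimulated DMSO wells for full effect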
HIF-2a block: HIF-2a inhibition | 786-0 RCC cells HIF-2a reporter, luciferase luminescence, overnight | inhibition, % at 18.8 µM | 360,000 compounds, 0.72% hits | AID 624352;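 active = inhibition of the luminescence signal of 40% or more relative to plate controls, in a single-dose primary screen at 18.75 µM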
CF NFkB conf: CF NF-kB inhibition confirmation, single concentration | shares compounds with CF NFkB inh | KKLEB CF airway cells, PAF-induced NF-kB-GFP fluorescence, overnight | inhibition, % at 5 µM | 1,300 compounds, 64% hits | AID 602472; in the data active = inhibition above about 40%;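 also: stimulus PAF is a Pseudomonas aeruginosa filtrate and not platelet activating factor; plate controls were DMSO wells with stimulus for no effect and unstimulated DMSO wells for full effect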
Active calls of the source: *; . = no result shown.

SMILES | Peg3 promoter | KKLEB tox | ABHD5 PLIN5 PPI | TRPM1 prom inh | CF NFkB inh | HIF-2a block | CF NFkB conf
O=C(O)c1ccc(COc2ccccc2Cl)cc1 | -90 | -4 | 8 | -22 | -1 | -129 | .
O=C(CNCc1ccccn1)Nc1ccc([N+](=O)[O-])cc1C(=O)Nc1ccccc1F | 22 | -1 | 3 | 22 | -2 | 14 | .
Cc1c(N=Cc2cc(Br)cc(Br)c2O)cccc1C(=O)O | 8 | 23 | 4 | -9 | 23 | -5 | .
COc1cccc(-c2ccc3ncnc(NCc4cc(C)cs4)c3c2)c1 | 24 | 4 | 5 | -1 | 71* | 12 | 78*
COc1ccc(S(=O)(=O)N2c3cc(C)ccc3OCC2C(C)(C)C)cc1 (stereo not given) | 18 | -38 | -4 | 13 | 50* | 11 | 59*
CC1(Cc2ccc(F)cc2)C(=O)Nc2ccc(-c3cccnc3)cc21 (stereo not given) | 14 | 3 | -1 | . | 67* | 23 | 74*
O=[N+]([O-])c1cc(S(=O)(=O)NCCN2CCOCC2)ccc1Sc1nnnn1-c1ccccc1 | 42 | -3 | 13 | 79* | 73* | 11 | 19
NC(=O)c1nc(-c2cccs2)nc2c1[nH]c(=O)n2-c1ccc(F)cc1 | 43 | -42 | 1 | 1 | 53* | 6 | 2
CCOC(=O)Oc1c(OC)cc(C(=O)O[C@@H]2C[C@@H]3CN4CCc5c([nH]c6cc(OC)ccc56)[C@H]4C[C@@H]3[C@H](C(=O)OC)[C@H]2OC)cc1OC | 26 | 11 | -1 | 33 | 77* | 15 | 87*
O=C(COC(=O)c1ccco1)Nc1cccc(S(=O)(=O)N2CCCCC2)c1 | -3 | -18 | 1 | -1 | 3 | 24 | .
Cc1ccccc1Cn1ccc(NC(=O)c2nn(C)cc2[N+](=O)[O-])n1 | -62 | -9 | -1 | 11 | 60* | 2 | -78
O=C(Nc1cccc(-c2cnc3ccccc3n2)c1)c1cccc(NC(=O)c2ccco2)c1 | 46 | -10 | 15 | 36 | 67* | -69 | 108*
S=C(NCc1ccco1)Nc1cc(-c2ccccc2)[nH]n1 | -87 | -2 | 2 | -28 | 2 | -202 | .
O=S(=O)(c1ccc(Br)cc1)c1cnc2ccccc2n1 | 33 | -20 | 11 | 8 | 57* | 27 | 49*
COc1cc(/C=C2\SC(=O)N(CCNC(=O)c3sc4cc(F)ccc4c3Cl)C2=O)cc(OC)c1OC | 7 | -42 | 14 | -6 | 55* | 17 | 67*
OCCN1CCN(c2ncnc3ccc(Br)cc23)CC1 | -9 | -9 | 7 | 18 | 53* | 27 | 67*
Nc1cc2c(cc1Br)-c1ccccc1C2=NO | -315 | 10 | -6 | -20 | 50* | -197 | 61*
O=C1c2ccccc2C(=O)N1CC(O)COc1cccc2ccccc12 (stereo not given) | -18 | -3 | 10 | . | -11 | 5 | .
O=C(O)/C=C/c1ccc2c(-c3ccccc3)onc2c1 | 29 | -16 | 6 | -1 | 59* | 4 | 74*
COc1ccc(Cc2c(-c3ccco3)nc3c(C)cc(Br)cn23)c(C)c1 | -9 | -1 | 5 | . | -8 | 1 | .
CCN(Cc1ccc(OC)c(F)c1)C(=O)C1CCCO1 (stereo not given) | 20 | 1 | -3 | 4 | 12 | 3 | .
CCNC(=O)C1(C)CCN(Cc2cccc(C(F)(F)F)c2)C1 (stereo not given) | 15 | 13 | 4 | . | -13 | 6 | .
O=c1cc(-c2ccccc2)[nH]n1-c1ccccc1 | 12 | -4 | -9 | 4 | 58* | -23 | 32
CCCn1c(SCC(=O)c2c(N)n(C3CC3)c(=O)[nH]c2=O)nnc1-c1ccncc1 | -5 | -3 | -2 | 1 | -17 | -4 | .
COCOc1ccc(/C=C/C(=O)c2c(O)cc(OCOC)cc2OCOC)cc1 | 15 | -20 | 19 | . | 52* | -11 | -16
SMILES | Peg3 promoter | KKLEB tox | ABHD5 PLIN5 PPI | TRPM1 prom inh | CF NFkB inh | HIF-2a block | CF NFkB conf
Cn1c(=O)c2sccc2n2c(CCCC(=O)N3CCN(c4ccccn4)CC3)nnc12 | -6 | 0 | -11 | 5 | 16 | 10 | .
C=C1CCC[C@]2(C)C[C@H]3OC(=O)C(CNC(C)(CO)CO)[C@H]3CC12 (stereo not given in full) | -38 | -18 | 10 | 42 | 75* | 19 | 27
CCN(CC(=O)Nc1ccc(OC)cc1)C(=O)CSCC(=O)Nc1ccc(C)cc1 | 14 | -3 | -8 | 3 | 2 | 6 | .
Cc1c(O)ccc2c(-c3ccccc3)cc(=O)oc12 | 15 | 20 | 0 | 2 | 75* | 6 | 95*
CCOC(=O)c1c(NC(=O)Cc2cccs2)sc(C(=O)NC2CCCCC2)c1C | 6 | -29 | 0 | 13 | 51* | -11 | 19
O=[N+]([O-])c1cc(S(=O)(=O)N2CCCC2)ccc1OCCOc1ccccc1 | 14 | -22 | -6 | -3 | 50* | -19 | 15
O=S1(=O)CC=C(CSC(=S)NC2CCS(=O)(=O)C2)C1 (stereo not given) | 57* | -11 | -30 | 29 | 51* | 38 | 96*
CC(C)CC1C(=O)N(Cc2cn(Cc3ccco3)nn2)CCS(=O)(=O)N1Cc1ccc(-c2ccc(Cl)cc2)cc1 (stereo not given) | 42 | -23 | 2 | . | 65* | -5 | 41*
O=C(COC(=O)c1cc(-c2cccc(Br)c2)nc2ccccc12)NCC1CCCO1 (stereo not given) | -44 | 3 | 4 | 25 | -33 | -43 | .
CCOc1ccc(OCC(O)CN2CCN(S(=O)(=O)c3cccc(C(F)(F)F)c3)CC2)cc1 (stereo not given) | 21 | -10 | -8 | 3 | 3 | 4 | .
COc1ccc2ccc(O)c(CN3CCN(S(=O)(=O)c4cccc(C(F)(F)F)c4)CC3)c2c1 | -1 | -30 | 21 | 29 | 70* | 17 | 29
COc1cc2ncnc(NCc3ccc(C)o3)c2cc1OC | 7 | -7 | -2 | 2 | 2 | 15 | .
CCCNC(=O)CSCc1nc(-c2ccc(SC)cc2)oc1C | -38 | 6 | -15 | -14 | -21 | -96 | .
Nc1cccc2c1C(=O)N(C(=O)/C=C/c1cccc(F)c1)C2=O | 80* | -9 | -3 | 35 | 52* | 14 | -11
O=c1c2ccccc2nnn1CSc1ncnc2ccccc12 | 16 | -36 | 3 | 9 | 66* | -3 | 41*
